Assay outcomes (PubChem BioAssay)
Most compounds without a hit are left out; they make up all but 7.4% or so of the library.
NPC1 promoter act = NPC1 promoter activation; AID 485313; Huh7 NPC1 promoter luciferase reporter, 24 h; Potency, µM (series often up to 9.22 µM), without a hit: at the top dose activation, actives largely listed as activators; hit rate 2.4% among 320,000; also: % of control where 0% means no effect; nearly all actives have a fitted effect of over 60% in size
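Huh7 reporter cells (NPC1 promoter driving luciferase) are dosed with compound for 24 h at 37 °C, 5% CO2; luciferase detection reagent is then added and luminescence measured after 10 min at ambient temperature.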
SMN2 splice up = increases expression of the SMN2 splice variant. AID 1458. HEK293 SMN2-luciferase splicing reporter, luminescence, 30-36 h. Potency, µM (doses to about 46.1 µM), for the others: top-dose activity change, positive = activation, hits mostly activators. hit rate 2.8% among 210,000; also: % of control where 0% means no effect; nearly all actives have a fitted effect of over 55% in size
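qHTS luciferase splicing reporter: luminescence rises when SMN2 exon 7 is included in transfected HEK293 cells. Compound exposure lasted 30-36 h at 37C, with 4.5 mM final sodium butyrate as control, followed by a ONE-Glo read.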
Luc counter = counter-screen: inhibitors of Kinase-Glo firefly luciferase | Q27757 | Kinase-Glo luciferase, ATP luminescence, 8 min | Potency, µM (doses to about 38.3 µM), inactives show top-dose activity change, negative = inhibition, most hits filed as inhibitors | hit rate 0.28% among 200,000 | AID 1379; also: % is scaled to controls: 0 for no effect and ±100 for the full control effect; nearly all actives have a fitted effect of over 60% in size
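Compounds were added to a substrate mix at pH 7.2 (50 mM imidazole, 10 uM ATP, within the enzyme's linear range), followed by Kinase-Glo detection reagent; luminescence was measured after 8 minutes at ambient temperature.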
FLuc modulator = inhibits or activates purified firefly luciferase, miR-21 counter-screen | P08659 | purified FLuc, Km substrates, luminescence inhibition | Potency, µM (titrated, usually from 57.5 µM), for the others: at the highest dose activity change, negative = inhibition, most hits filed as inhibitors | hit rate 6.9% among 360,000;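 also: plate controls were vehicle for no effect and reference inhibitor for full effect; nearly all actives have a fitted effect of over 55% in size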
Target sequence (P08659 whole entry, looked up): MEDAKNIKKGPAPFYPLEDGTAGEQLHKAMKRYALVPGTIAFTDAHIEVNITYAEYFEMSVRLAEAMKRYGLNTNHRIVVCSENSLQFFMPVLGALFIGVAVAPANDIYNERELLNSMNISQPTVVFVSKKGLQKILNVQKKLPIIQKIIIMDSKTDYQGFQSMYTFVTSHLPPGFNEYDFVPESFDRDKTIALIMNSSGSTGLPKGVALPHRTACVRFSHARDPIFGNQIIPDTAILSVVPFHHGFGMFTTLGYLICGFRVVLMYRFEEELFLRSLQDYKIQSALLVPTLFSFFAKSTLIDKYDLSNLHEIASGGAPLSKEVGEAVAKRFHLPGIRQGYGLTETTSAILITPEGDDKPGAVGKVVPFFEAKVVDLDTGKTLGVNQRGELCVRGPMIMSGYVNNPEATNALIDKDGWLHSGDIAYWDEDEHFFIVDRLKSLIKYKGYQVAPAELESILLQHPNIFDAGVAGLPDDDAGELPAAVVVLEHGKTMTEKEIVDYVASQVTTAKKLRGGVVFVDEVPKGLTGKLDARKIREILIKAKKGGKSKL
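Purified P. pyralis luciferase, 10 nM final, with Km-level 10 uM D-luciferin and 10 uM ATP in 50 mM Tris acetate pH 7.5, 10 mM Mg acetate, 0.01% Tween-20, 0.05% BSA; 6-point qHTS titration about 60 µM downward; luminescence read.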
ELG1 genotox = inducers of genotoxicity in HEK293T ELG1-luciferase cells; Potency, µM (series often up to 46 µM), for inactives: at the highest dose activity change, positive = activation, hits mostly activators; hit rate 1.3% among 330,000; AID 504466; HEK293T ELG1-luciferase reporter, luminescence, 16 h; also: % of control where 0% means no effect; nearly all actives have a fitted effect of over 60% in size
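DMSO vehicle served as control against compound-treated ELG1-luciferase HEK293T cells; exposure lasted 16 hr at 37 °C and 5% CO2, followed by ONE-Glo luminescence detection after 30 min.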
Rab9 promoter act = activates the Rab9 promoter; Huh7 Rab9 promoter-luciferase reporter, luminescence, 24 h; Potency, µM (titrated, usually from 9.22 µM), inactives show at the highest dose activation, negative = inhibition, usual class: activators; AID 485297; hit rate 2.8% among 320,000; also: % of control where 0% means no effect; nearly all actives have a fitted effect of over 60% in size
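Quantitative HTS format; Huh7 Rab9-luciferase reporter cells (1500/well) receive compound 2 h post-plating, incubate 24 h at 37 °C, then get luciferase reagent for 10 min before luminescence reading.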
The depositor's hits bear a star; [ ] = dose if it differs, or a comment. Calls follow the shape of the dose curve; as a rule, active = well fitted curve in the direction sought with a large enough effect; inconclusive = small, poorly fitted or top-dose-only effect, or another doubt; inactive = no such curve, though single readings can be large; an effect the other way counts as inactive or inconclusive. Potency is read from the fitted curve at half-maximal effect.

Results for CCOc1ccc(-c2cccc(NS(=O)(=O)c3ccccc3[N+](=O)[O-])c2)nn1 ?
NPC1 promoter act: 12.8%; FLuc modulator: 2.7%; ELG1 genotox: -0.8%; Rab9 promoter act: 0.6%

How did COc1cc2c(cc1OC)C(COc1ccc3c(C)cc(=O)oc3c1)N(C(=O)c1ccccc1C)CC2 (configuration not stated) do in these assays?
SMN2 splice up: 2.8%; FLuc modulator: -0.9%

How did CS(=O)(=O)N1CCN(c2ccc(NC(=O)c3ccccc3)cc2)CC1 do in these assays?
NPC1 promoter act: 3.55µM*; SMN2 splice up: 10µM*; Luc counter: -0.7%; FLuc modulator: inconclusive; ELG1 genotox: inconclusive; Rab9 promoter act: 1.78µM*

What do the screens show for `CCOc1ccc(CCNC(=O)c2ccc(-c3nc(COc4ccc(C)cc4)c(C)o3)cc2)cc1`?
SMN2 splice up: 1.3%; FLuc modulator: -2.8%

What do the screens show for `CC(=O)c1ccc(S(=O)(=O)Nc2cccc(-c3ccc4nncn4n3)c2)cc1`?
NPC1 promoter act: -3.2%; SMN2 splice up: 21.6%; Luc counter: 6.7%; FLuc modulator: 6.6%; ELG1 genotox: 0.9%; Rab9 promoter act: 3.4%

How did C/C=C\C(=O)Nc1cccc(C2=NOC3(C2)C[C@@H](C(N)=O)N(C(=O)c2ccccc2)C3)c1 (some centres not stated) do in these assays?
NPC1 promoter act: -1.9%; FLuc modulator: 4.2%; ELG1 genotox: -0.2%; Rab9 promoter act: -10.5%

How did O=C(/C=C/Nc1ccccc1)c1ccc(Oc2ncccn2)cc1 do in these assays?
NPC1 promoter act: 1.41µM*; SMN2 splice up: inconclusive; Luc counter: -24.7%; FLuc modulator: 2.13µM*; ELG1 genotox: inconclusive; Rab9 promoter act: 2.24µM*

What do the screens show for `CC[C@](N)(CCC(=O)O)C(=O)O`?
SMN2 splice up: 17.1%; Luc counter: -0.8%

What do the screens show for `CCCCc1ccc(NC(=S)N2CCCC(C)C2)cc1` (configuration not stated)?
NPC1 promoter act: 8.2%; SMN2 splice up: 13.9%; Luc counter: 2.2%; FLuc modulator: 13.5µM*; ELG1 genotox: 10.6%; Rab9 promoter act: 16.4%

How did C=CCn1c(C)cc(C(=O)COC(=O)C2CC(=O)N(Cc3ccccc3)C2)c1C (configuration not stated) do in these assays?
NPC1 promoter act: 2.5%; SMN2 splice up: 12.0%; Luc counter: 1.4%; FLuc modulator: 23.9µM*; ELG1 genotox: 2.8%; Rab9 promoter act: -7.4%

Results for COc1ccc(-c2cc3nc(CCl)[nH]c(=O)c3s2)cc1 ?
NPC1 promoter act: inconclusive; FLuc modulator: 0.12µM*; ELG1 genotox: inconclusive; Rab9 promoter act: inconclusive

What do the screens show for `CC(=O)Nc1ccc(NC(=O)c2cc(-c3ccc(C)cc3O)n[nH]2)cc1`?
NPC1 promoter act: 30.0%; FLuc modulator: -10.9%; ELG1 genotox: 2.7%; Rab9 promoter act: 27.8%

Results for COc1ccc(Nc2nnc(SCC3CCCCO3)s2)cc1 (configuration not stated) ?
NPC1 promoter act: 12.8%; SMN2 splice up: 29.9%; Luc counter: 1.9%; FLuc modulator: inconclusive; ELG1 genotox: 4.5%; Rab9 promoter act: 22.5%

Results for CCCOc1ccc(C(=O)Nc2ccc(NC(=O)c3cccc(Cl)c3)cc2)cc1 ?
SMN2 splice up: 8.0%; FLuc modulator: 0.4%

Results for Cc1cccc(-n2nnc(C(=O)N3CCc4ccccc4C3)c2N)c1 ?
NPC1 promoter act: 22.9%; SMN2 splice up: -13.2%; Luc counter: -5.6%; FLuc modulator: 15.1µM*; ELG1 genotox: 1.6%; Rab9 promoter act: 25.1%

How did CC1(C)C(=O)C(c2ccccc2)=C2CN3C(=O)N(CCc4ccccc4)C(=O)C3(Cc3ccccc3)C=C21 (configuration not stated) do in these assays?
SMN2 splice up: -16.6%; Luc counter: -3.4%

How did Cc1ccc(N/N=C2\CC(=O)c3ccccc32)cc1Cl do in these assays?
NPC1 promoter act: 2.3%; FLuc modulator: 9.53µM*; ELG1 genotox: inconclusive; Rab9 promoter act: 15.6%

How did O=C(N/N=C/c1cc(Cl)cc([N+](=O)[O-])c1O)c1cc(-c2ccccn2)nc2ccccc12 do in these assays?
NPC1 promoter act: -4.8%; FLuc modulator: 21.3µM*; ELG1 genotox: 9.5%; Rab9 promoter act: -16.3%

How did CCc1noc(C)c1C(=O)Nc1nc2c(C)cc(C)cc2s1 do in these assays?
NPC1 promoter act: -12.1%; FLuc modulator: 10.7µM*; ELG1 genotox: 22.3%; Rab9 promoter act: -4.1%

What do the screens show for `O=S(=O)(Nc1cccc(-c2ccc(N3CCCCCC3)nn2)c1)c1ccc(F)cc1`?
NPC1 promoter act: inconclusive; FLuc modulator: 5.36µM*; ELG1 genotox: inconclusive; Rab9 promoter act: inconclusive

What do the screens show for `COc1ccccc1N1CCN(C(CNC(=O)C(=O)NCCc2ccccc2)c2cccnc2)CC1` (configuration not stated)?
FLuc modulator: -13.4%

How did Cc1ccc(C)c(N2CCN(S(=O)(=O)c3cc(C(=O)Nc4ccccc4C(F)(F)F)ccc3F)CC2)c1 do in these assays?
FLuc modulator: 1.6%

How did Cc1ccc(-n2ncc3c(NC4CCCCC4)ncnc32)cc1Cl do in these assays?
FLuc modulator: 1.07µM*

How did CCOC(=O)c1cnc(SCc2cccc(C)c2)nc1N do in these assays?
NPC1 promoter act: 28.5%; SMN2 splice up: inconclusive; Luc counter: -0.8%; FLuc modulator: inconclusive; ELG1 genotox: 16.4µM*; Rab9 promoter act: 29.7%

How did CCc1ccc(S(=O)(=O)c2c(C(=O)c3ccc(C)c(C)c3)cnc3ccccc23)cc1 do in these assays?
SMN2 splice up: 3.3%; FLuc modulator: 4.1%

Results for Cc1ccccc1OCC(O)CN1C(=O)c2ccccc2C1=O (configuration not stated) ?
NPC1 promoter act: 2.6%; FLuc modulator: 13.5µM*; ELG1 genotox: 9.0%; Rab9 promoter act: 4.2%

What do the screens show for `COc1cc(/C=C2/C(=O)NN(c3ccc(Cl)cc3)C2=O)ccc1OC(=O)c1ccco1`?
NPC1 promoter act: -4.1%; SMN2 splice up: 8.4%; Luc counter: 1.3%; FLuc modulator: 23.9µM*; ELG1 genotox: 9.4%; Rab9 promoter act: -5.8%
